Test results from PubChem BioAssay (EPA / NIEHS).
Results filed as inconclusive are left out. Some compounds were tested as several samples or in several runs, with calls that do not always agree. Activity calls are given as the source filed them. Rule for the calls, unless noted: active = hit-call score of the fitted dose curve at least 0.9, where 1 is the maximum; inconclusive = response in the unintended direction; inactive = score below 0.9.

Key:
[1] = molecular target: Estrogen receptor (Homo sapiens) (UniProt P03372); test: OT_ERa_GFPERaERE_0480: Odyssey Thera (OT) 8-hour HeLa Transcription Induction Assay for Estrogen Receptor (AID 2283381; active = hit-call score of the fitted dose curve at least 0.9, where 1 is the maximum; inactive = score below 0.9)
Sequence of Estrogen receptor (Homo sapiens) (P03372 whole entry, looked up): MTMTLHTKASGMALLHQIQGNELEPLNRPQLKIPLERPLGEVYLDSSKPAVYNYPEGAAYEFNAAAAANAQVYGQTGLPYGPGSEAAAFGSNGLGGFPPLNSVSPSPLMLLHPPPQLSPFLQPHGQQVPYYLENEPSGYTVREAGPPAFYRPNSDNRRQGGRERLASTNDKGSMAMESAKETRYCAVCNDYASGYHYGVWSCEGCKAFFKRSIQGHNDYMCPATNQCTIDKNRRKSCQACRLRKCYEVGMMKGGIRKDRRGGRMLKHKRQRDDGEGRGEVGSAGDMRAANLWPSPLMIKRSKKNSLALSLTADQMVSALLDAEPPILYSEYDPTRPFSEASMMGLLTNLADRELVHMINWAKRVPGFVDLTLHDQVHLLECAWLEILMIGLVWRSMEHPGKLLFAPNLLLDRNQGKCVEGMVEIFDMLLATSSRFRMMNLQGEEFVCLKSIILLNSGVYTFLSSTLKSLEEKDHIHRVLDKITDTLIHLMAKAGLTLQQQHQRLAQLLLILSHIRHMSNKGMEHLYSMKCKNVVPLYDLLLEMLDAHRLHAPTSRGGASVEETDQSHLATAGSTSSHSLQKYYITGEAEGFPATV
Method in brief: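 GFP-ERE reporter, HeLa, 8 h exposure. Readout: fluorescence microscopy, high-content image analysis. Fit direction positive vs DMSO negative control.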

[2] = molecular target: Estrogen receptor (Homo sapiens) (UniProt P03372); test: OT_ERa_GFPERaERE_0120: Odyssey Thera (OT) 2-hour HeLa Transcription Induction Assay for Estrogen Receptor (AID 2283382)
Method in brief: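 Fluorescence microscopy read-out: inducible fluorescent protein reporter in HeLa cells, imaged 2 h post-dose. Signal increase over DMSO negative control fitted as single primary endpoint via high content image analysis.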

[3] = molecular target: Retinoic acid receptor RXR-alpha (Homo sapiens) (UniProt P19793); test: OT_NURR1_NURR1RXRa_1440: Odyssey Thera (OT) 24-hour HEK293T Protein Complementation Assay for Nurr1/retinoid X receptor (RXR) (AID 2283386)
Sequence of Retinoic acid receptor RXR-alpha (Homo sapiens) (P19793 whole entry, looked up, the tested form may be a part): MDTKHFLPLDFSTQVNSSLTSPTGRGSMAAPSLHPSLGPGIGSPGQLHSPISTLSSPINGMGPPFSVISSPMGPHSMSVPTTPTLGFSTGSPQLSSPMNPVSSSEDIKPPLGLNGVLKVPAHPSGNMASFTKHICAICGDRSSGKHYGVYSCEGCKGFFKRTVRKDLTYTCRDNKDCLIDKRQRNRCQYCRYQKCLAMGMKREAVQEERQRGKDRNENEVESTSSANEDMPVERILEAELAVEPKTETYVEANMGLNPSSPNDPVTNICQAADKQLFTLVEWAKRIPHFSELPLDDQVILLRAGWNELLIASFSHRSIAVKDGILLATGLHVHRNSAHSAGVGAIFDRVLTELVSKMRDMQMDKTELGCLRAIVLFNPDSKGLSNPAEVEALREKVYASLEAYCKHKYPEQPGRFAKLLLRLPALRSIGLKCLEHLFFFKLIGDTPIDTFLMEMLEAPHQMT
Method in brief: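 Fluorescence PCA read-out; HEK293T; 24 h post-dose; bait/prey fused to reporter fragments; gain-of-signal fit vs DMSO negative control.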

[4] = molecular target: Peroxisome proliferator-activated receptor gamma (Homo sapiens) (UniProt P37231); test: OT_PPARg_PPARgSRC1_0480: Odyssey Thera (OT) 8-hour Protein-Complementation Assay for Peroxisome Proliferator-activated Receptor Gamma / SRC-1 Co-activator (AID 2283387);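 note: nuclear to cytoplasmic split Venus YFP fluorescence ratio reporting PPARg SRC-1 interaction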
Sequence of Peroxisome proliferator-activated receptor gamma (Homo sapiens) (P37231 whole entry, looked up, the tested form may be a part): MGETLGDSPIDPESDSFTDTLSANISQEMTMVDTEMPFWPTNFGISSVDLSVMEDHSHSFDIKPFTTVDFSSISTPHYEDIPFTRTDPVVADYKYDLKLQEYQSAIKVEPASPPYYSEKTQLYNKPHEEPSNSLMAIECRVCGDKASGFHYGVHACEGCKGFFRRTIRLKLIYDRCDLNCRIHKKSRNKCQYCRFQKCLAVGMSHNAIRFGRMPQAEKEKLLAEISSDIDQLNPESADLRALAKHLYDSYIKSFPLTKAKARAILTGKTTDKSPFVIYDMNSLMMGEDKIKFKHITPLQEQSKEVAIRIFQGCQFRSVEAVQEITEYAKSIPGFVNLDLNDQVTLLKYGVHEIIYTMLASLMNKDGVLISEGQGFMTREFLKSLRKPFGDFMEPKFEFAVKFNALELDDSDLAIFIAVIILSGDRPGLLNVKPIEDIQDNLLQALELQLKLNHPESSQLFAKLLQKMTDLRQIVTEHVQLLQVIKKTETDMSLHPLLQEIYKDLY
Method in brief: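 Protein-fragment complementation of split Venus YFP reports PPARg/SRC-1 interaction in HEK293T (transfected 48 h before treatment), exposed 8 h. Readout: N/C fluorescence ratio at 488 nm from imaging, Draq5 for segmentation, positive fit relative to DMSO.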

[5] = molecular target: Peroxisome proliferator-activated receptor gamma (Homo sapiens) (UniProt P37231); test: OT_PPARg_PPARgSRC1_1440: Odyssey Thera (OT) 24-hour Protein-Complementation Assay for Peroxisome Proliferator-activated Receptor Gamma/ SRC-1 Co-activator (AID 2283388);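 note: nuclear to cytoplasmic ratio of reconstituted Venus YFP fluorescence in fixed imaged cells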
Method in brief: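 Readout: nuclear-to-cytoplasmic 488 nm fluorescence ratio, ≥350 cells per image, 8 images per well, after 24 h compound exposure of HEK293T expressing PPARg/SRC-1 split-YFP fusions. Activity fitted in positive direction against DMSO.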

[6] = CEETOX_H295R_11DCORT: CeeTox H295R High-throughput Steroidogenesis Assay for 11-Deoxycortisol (11DCORT) (AID 2283432; active = hit-call score of the fitted dose curve at least 0.9, where 1 is the maximum; inactive = score below 0.9); settings: actives raise or lower the signal
Method in brief: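 Human adrenal H295R cells were prestimulated with 10 uM forskolin for 48 h, then exposed to test chemical (0.1% DMSO final) for 48 h. Medium 11-deoxycortisol was quantified by MTBE extraction and HPLC-MS/MS; bidirectional fitting relative to DMSO.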

[7] = CEETOX_H295R_OHPREG: CeeTox H295R High-throughput Steroidogenesis Assay for OH-Pregnenolone (OHPREG) (AID 2283434; active = hit-call score of the fitted dose curve at least 0.9, where 1 is the maximum; inactive = score below 0.9); settings: actives raise or lower the signal
Method in brief: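 Readout: HPLC-MS/MS of 17alpha-hydroxypregnenolone in medium after 48 h chemical exposure of H295R cells pretreated with forskolin. Values fitted bidirectionally relative to DMSO; chemicals reducing viability to 20–70% were retested after 10-fold dilution.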

[8] = CEETOX_H295R_OHPROG: CeeTox H295R High-throughput Steroidogenesis Assay for OH-Progesterone (OHPROG) (AID 2283435; active = hit-call score of the fitted dose curve at least 0.9, where 1 is the maximum; inactive = score below 0.9); settings: actives raise or lower the signal
Method in brief: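 HPLC-MS/MS quantification of 17alpha-hydroxyprogesterone secreted by H295R cells after 48 h chemical exposure, following 48 h 10 uM forskolin prestimulation. Gain or loss of signal fitted relative to DMSO. Viability checked by MTT in the same wells.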

[9] = CEETOX_H295R_CORTIC: CeeTox H295R High-throughput Steroidogenesis Assay for Corticosterone (CORTIC) (AID 2283437; active = hit-call score of the fitted dose curve at least 0.9, where 1 is the maximum; inactive = score below 0.9;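 note: corticosterone secreted into medium quantified by mass spectrometry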); settings: actives raise or lower the signal
Method in brief: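 Steps: seed H295R, adhere overnight; 10 uM forskolin 48 h; replace with chemical (0.1% DMSO) 48 h; extract medium with MTBE; quantify corticosterone by HPLC-MS/MS; score bidirectionally vs DMSO.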

[10] = CEETOX_H295R_CORTISOL: CeeTox H295R High-throughput Steroidogenesis Assay for Cortisol (AID 2283438; active = hit-call score of the fitted dose curve at least 0.9, where 1 is the maximum; inactive = score below 0.9;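 note: cortisol secreted into medium quantified by LC-MS/MS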); settings: actives raise or lower the signal
Method in brief: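 Read-out: cortisol in culture medium by reverse-phase C18 HPLC with ESI-positive tandem MS, after MTBE liquid-liquid extraction. Cells: human adrenal H295R, forskolin-primed (10 uM, 48 h) before 48 h chemical exposure in 0.1% DMSO.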

[11] = CEETOX_H295R_DOC: CeeTox H295R High-throughput Steroidogenesis Assay for DOC (AID 2283439; active = hit-call score of the fitted dose curve at least 0.9, where 1 is the maximum; inactive = score below 0.9); settings: actives raise or lower the signal
Method in brief: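 Human adrenocortical H295R cells, passages up to 10, received 10 uM forskolin for 48 h before chemical addition. After another 48 h exposure in 0.1% DMSO, secreted DOC was measured by LC-MS/MS, with gain or loss fitted against DMSO controls.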

[12] = CEETOX_H295R_ESTRADIOL: CeeTox H295R High-throughput Steroidogenesis Assay for Estradiol (AID 2283440; active = hit-call score of the fitted dose curve at least 0.9, where 1 is the maximum; inactive = score below 0.9;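 note: estradiol secreted into medium quantified by LC-MS/MS after dansyl derivatisation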); settings: actives raise or lower the signal
Method in brief: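 H295R, 48 h forskolin (10 uM) prestim → 48 h compound, 0.1% DMSO final. Estradiol in medium: MTBE extraction, dansyl chloride derivatization, LC-MS/MS. Fit bidirectional vs DMSO baseline; MTT viability in same wells.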

[13] = CEETOX_H295R_ESTRONE: CeeTox H295R High-throughput Steroidogenesis Assay for Estrone (AID 2283441; active = hit-call score of the fitted dose curve at least 0.9, where 1 is the maximum; inactive = score below 0.9;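 note: estrone secreted into medium measured by LC-MS/MS after dansyl derivatization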); settings: actives raise or lower the signal
Method in brief: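 Forskolin-stimulated H295R cells are treated 48 h with chemical, and estrone in the medium is measured by LC-MS/MS. Activity is fitted in both directions relative to DMSO controls, with chemicals diluted until MTT viability reaches at least 70%.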

[14] = CEETOX_H295R_PROG: CeeTox H295R High-throughput Steroidogenesis Assay for Progesterone (PROG) (AID 2283442; active = hit-call score of the fitted dose curve at least 0.9, where 1 is the maximum; inactive = score below 0.9); settings: actives raise or lower the signal
Method in brief: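 Progesterone read-out: HPLC-MS/MS on MTBE extracts of conditioned medium after 48 h chemical exposure of forskolin-primed (10 uM, 48 h) H295R cells. Gain or loss of signal was fitted relative to DMSO baseline.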

[15] = ATG_XTT_Cytotoxicity: Cytotoxicity Assessment in the Attagene TRANS-FACTORIAL HepG2 Assay (AID 2283584)
Method in brief: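 XTT readout of cell number in transfected HepG2 cells, 24 h post-dosing; DMSO serves as negative control and baseline, with activity taken as loss of viability signal.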

[16] = TOX21_p53_BLA_p2_viability: Viability Assessment in the Tox21 HCT-116 p53 Agonism Beta-lactamase Assay, Phase 2 (AID 2283591);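 note: compound exposure lasted 16 h at 37 °C; actives lower the ATP signal meaning cytotoxicity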
Method in brief: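 HCT-116 p53-bla cells (4000/well) rested 5 h at 37C, then received compounds in DMSO (217-fold dilution) for 16 h at 37C, 5% CO2. After the CCF4 read, CellTiter-Glo was added; ATP luminescence was read after 30 min at room temperature.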

[17] = molecular target: Bile acid receptor (Homo sapiens) (UniProt Q96RI1); test: OT_FXR_FXRSRC1_0480: Odyssey Thera (OT) 8-hour HEK293T Protein-Complementation Assay for Farnesoid X receptor/SRC-1 Co-activator (AID 2283383)
Sequence of Bile acid receptor (Homo sapiens) (Q96RI1 whole entry, looked up, the tested form may be a part): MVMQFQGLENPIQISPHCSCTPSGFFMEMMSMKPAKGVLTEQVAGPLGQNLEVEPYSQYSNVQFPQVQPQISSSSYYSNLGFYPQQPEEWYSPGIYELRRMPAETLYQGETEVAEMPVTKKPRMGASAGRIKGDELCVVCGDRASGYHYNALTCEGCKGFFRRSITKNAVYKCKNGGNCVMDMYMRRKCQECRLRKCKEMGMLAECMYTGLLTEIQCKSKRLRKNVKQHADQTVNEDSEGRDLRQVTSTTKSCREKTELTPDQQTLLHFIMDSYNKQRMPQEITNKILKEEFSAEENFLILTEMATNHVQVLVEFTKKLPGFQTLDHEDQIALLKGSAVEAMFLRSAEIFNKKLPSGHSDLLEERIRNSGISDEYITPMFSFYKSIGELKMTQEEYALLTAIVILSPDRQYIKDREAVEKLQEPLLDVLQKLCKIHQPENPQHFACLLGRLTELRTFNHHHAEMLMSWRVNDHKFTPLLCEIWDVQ
Method in brief: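 Fluorescence intensity read-out, 8 h post-dose, HEK293T protein-fragment complementation; FXR bait and SRC-1 prey each linked to reporter fragments. Activity scored as signal increase over DMSO negative control.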

[18] = molecular target: Bile acid receptor (Homo sapiens) (UniProt Q96RI1); test: OT_FXR_FXRSRC1_1440: Odyssey Thera (OT) 24-hour HEK293T Protein-Complementation Assay for Farnesoid X receptor/SRC-1 Co-activator (AID 2283384)
Method in brief: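 Fluorescence readout, 24 h post-dose, HEK293T; FXR and SRC-1 fused to complementary reporter fragments, association reconstitutes signal. Positive-direction fit vs DMSO baseline.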

Measured: AC50

CCCCCCCCCCCCCOP(=O)(O)O
not listed: [17] | [18]
inactive: all other assays above

CC/C=C\C/C=C\C/C=C\CCCCCCCC(=O)O
inactive: [1] | [2] | [17] | [18] | [4]

OC1CCCCCCCCCCC1
inactive: [1] | [2] | [3] | [4] | [5] | [15] | [16]

CC(CC=O)CCCC(C)(C)O (stereo not given)
inactive: [1] | [2] | [3] | [4] | [5] | [15]

O=C(O)CCCC[C@@H]1SC[C@@H]2NC(=O)N[C@@H]21
inactive: [1] | [2] | [3] | [4] | [5] | [15]

Cc1cc(C)c(C)cc1C
inactive: [1] | [2] | [17] | [3] | [4] | [5]

CC(C)(C)c1ccc(N)cc1
inactive: [1] | [2] | [3] | [4] | [5] | [15]

CCCCOCCOC(=O)COc1nc(Cl)c(Cl)cc1Cl
inactive: [1] | [2] | [17] | [18] | [3] | [4] | [15]

CCN(CCC#N)c1ccc(N=Nc2c(Cl)cc([N+](=O)[O-])cc2Cl)cc1
inactive: [1] | [2] | [18] | [4] | [5] | [15]
active: [17] 29 µM | [3] 50 µM

CC(=O)[C@H]1[C@H](C#N)C[C@H]2[C@@H]3CC=C4C[C@@H](O)CC[C@]4(C)[C@H]3CC[C@@]21C
inactive: [1] | [2] | [17] | [18] | [3] | [4] | [5] | [15] | [16]

CC(C)(C)c1ccc(OC(=O)c2ccccc2O)cc1
active: [17] 35.6 µM | [18] 75.9 µM | [3] 89 µM
inactive: [1] | [2] | [4] | [15] | [16]

O=S1(=O)OC(c2ccc(O)cc2)(c2ccc(O)cc2)c2ccccc21
inactive: [2] | [3] | [4]
active: [1] 73 µM

CC=C1CC2C=CC1C2 (stereo not given)
inactive: [1] | [2] | [17] | [18] | [3] | [4] | [15]

CO[Si](OC)(OC)c1ccccc1
inactive: [1] | [2] | [3] | [4] | [5]

CCCCCCCCO[C@@H]1O[C@H](CO)[C@@H](O)[C@H](O)[C@H]1O
inactive: [1] | [2] | [17] | [4] | [5] | [15]

CCOC(=O)CC
inactive: [1] | [2] | [17] | [18] | [3] | [4] | [15] | [16]

OC1CCCC1
inactive: [1] | [2] | [3] | [4]

Cc1cc(C)c(C(=O)O)c(C)c1
active: [1] 93 µM | [2] 94.2 µM
inactive: [3] | [4] | [15]

CC(C)C1=CC2=CC[C@@H]3[C@](C)(CCC[C@@]3(C)C(=O)O)[C@H]2CC1
active: [16] 58.9 µM
inactive: [1] | [2] | [3] | [4] | [5] | [15]

CN(C)c1ccc(C(=N)c2ccc(N(C)C)cc2)cc1
active: [3] 26.7 µM | [4] 30.6 µM | [7] 3.27 µM
not listed: [5] | [10] | [17] | [18]
inactive: all other assays above

CN(C)c1ccc(N=Nc2ccccc2C(=O)O)cc1
inactive: [1] | [2] | [3] | [4] | [5] | [15]
active: [16] 75.8 µM

CNC(=S)NN
inactive: [1] | [2] | [3] | [4] | [5] | [15]

CCCCCCCC/C=C\CCCCCCCC(=O)OCCO
active: [3] 38.7 µM
inactive: [1] | [2] | [4] | [5] | [15]

CC(C)c1ccc2cc(C(C)C)ccc2c1
inactive: [1] | [2] | [4] | [5] | [15]
active: [3] 97.6 µM

NC(=O)c1ccccc1O
inactive: [1] | [2] | [17] | [18] | [3] | [4] | [5] | [15] | [16]

O=c1cc(-c2ccccc2)oc2ccccc12
inactive: [1] | [2] | [3] | [4]

CCCCCCCC/C=C\CCCCCCCC(=O)O
inactive: [1] | [2] | [17] | [4] | [5] | [15] | [16]

C=C[Si](C)(C)O[Si](C)(C)C=C
inactive: [1] | [2] | [3] | [4] | [5] | [15] | [16]

O=C(C(Cl)Cl)N1CCOC12CCCCC2
inactive: [1] | [2] | [17] | [18] | [3] | [4] | [15] | [16]

c1ccc2c(c1)ccc1cc3c(ccc4ccccc43)cc12
inactive: [1] | [2] | [17] | [18] | [3] | [16]

CCCCC/C=C\C/C=C\CCCCCCCC(=O)OC
active: [3] 50 µM | [16] 66.2 µM
inactive: [1] | [2] | [4] | [5] | [16]

CCCCCc1ccc(Cl)cc1
inactive: [1] | [2] | [17] | [18] | [3] | [4] | [5] | [16]
